From PubChem BioAssay
Most compounds without a hit are left out; they make up all but 21% or so of the library.
Pf growth 48h: inhibits P. falciparum growth in the first generation, 48 h; P. falciparum luciferase growth in erythrocytes, 48 h; Potency, µM (top dose mostly 28.7 µM), for inactives: at the top dose activity change, negative = inhibition, hits mostly inhibitors; 310,000 compounds, 5.9% hits; further: potency means the concentration at half of the fitted maximal effect; on the % scale 0 is the no-effect control and ±100 the full control effect
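Compounds are pin-transferred into medium, infected erythrocytes (2% hematocrit, 0.1% parasitemia final) are added, and plates sit one parasite generation at 37 C in 5% CO2. Detection reagent is then added and luminescence measured.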
Pf growth 96h: inhibits malaria parasite growth, 96 h. P. falciparum luciferase reporter growth, 96 h. Potency, µM (titrated, usually from 28.7 µM), without a hit: top-dose activity change, negative = inhibition, actives largely listed as inhibitors. 320,000 compounds, 6.9% hits. AID 504834; further: potency means the concentration at half of the fitted maximal effect; on the % scale 0 is the no-effect control and ±100 the full control effect
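Compounds incubated with erythrocytes infected by luciferase-expressing P. falciparum (2% hematocrit, 0.05% parasitemia final) for 96 hours, 37 C in 5% CO2. Growth inhibition scored as decreased luciferase luminescence.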
Cycloheximide cs: counter-screen for Shiga toxin inhibitors: cycloheximide protein synthesis inhibition | cell reporter, cycloheximide protein synthesis inhibition counterscreen | max response, % | 300,000 compounds, 12% hits; in the data active means max response mostly above about 13%, no sharp cut-off; inactive means mostly below about 14%; further: read at 38.3 µM for the half of the compounds with a filed dose; 0% is about no effect
Shiga toxin inh: Shiga toxin inhibition. inhibition, % at 38.7 µM. 290,000 compounds, 9.2% hits. Vero cells, Shiga toxin protein synthesis inhibition reporter; in the data active means inhibition mostly above about 28%, no sharp cut-off; inactive means mostly below about 43%; further: 0% is about no effect
Numbers without * were called inactive; u = inconclusive; x = no result shown. Unless noted, the call rests on the fitted dose curve; in most records, active means well fitted inhibition curve with a large enough effect; inconclusive means small, poorly fitted or top-dose-only effect, or another doubt; inactive means no such curve, though single readings can be large or run the other way.

SMILES | Pf growth 48h | Pf growth 96h | Cycloheximide cs | Shiga toxin inh
COc1ccc(-c2ccc(C)cc2)cc1[C@H]1[C@@H]2C=CCC[C@@]2(C)C(=O)N1Cc1ccccc1 | 11.7µM* | u | -0.5 | -10.6
Cc1ccc(-n2c(C)cc(/C=N/Nc3ccc([N+](=O)[O-])cn3)c2C)cc1 | 3.5% | 13.2% | 39.3* | 58.9*
CCN(CC)CCCNC(=O)CSc1nc(-c2ccc(F)cc2)cc(C(F)(F)F)n1 | 3.2% | 29.6% | -5.5 | 4.1
Cc1cc(=O)[nH]c(N/N=C/c2ccc(OC(=O)c3ccco3)cc2)n1 | 43.0% | 67.3% | -2.3 | -3.3
Cc1onc(C(=O)Nc2c(C)n(C)n(-c3ccccc3)c2=O)c1[N+](=O)[O-] | -0.4% | -11.9% | 2.8 | 8.0
COc1ccc(-c2nc(CN3CCCCC3c3cccnc3)c(C)o2)c(F)c1 (stereo not drawn) | 9.28µM* | u | -4.0 | -1.9
COc1cc(Cl)cc(/C=C/c2ccc3cccc(O)c3n2)c1OC | x | 4.5% | 5.5 | 10.7
CN(C)c1ccc(/C=C(\C#N)C(=O)NCc2ccco2)cc1 | 146.5% | -10.3% | 49.8* | 84.8*
NC(=O)c1ccc(Oc2ccc3c(c2)CCC3)c([N+](=O)[O-])c1 | 28.6% | 58.6% | -4.7 | -6.0
Cc1[nH]c2ccccc2c1C(=O)C(=O)N1CCN(c2cccc(Cl)c2)CC1 | 13.7% | u | -2.5 | -7.9
O=C1c2ccccc2C(=O)N1CCN1CCc2ccccc21 | 32.0% | 95.8% | 37.2* | 93.9*
COc1ccc(NC(=O)c2cccc(S(=O)(=O)N3CCc4ccccc43)c2)cn1 | u | 11.7µM* | 1.3 | 22.1
COc1ccc(-c2noc(C3CCCN(C(=O)c4cccc(F)c4)C3)n2)cc1 (stereo not drawn) | -0.6% | 23.5% | -2.2 | x
CCOC(=O)Cn1nnnc1C(CC)N(Cc1cccs1)Cc1cc2cc(C)ccc2[nH]c1=O (stereo not drawn) | x | 37.2% | -3.3 | -9.9
CC(C)[C@H](NC(=O)OCc1ccccc1)C(=O)N[C@@H](Cc1c[nH]c2ccccc12)C(=O)O | 12.5% | u | x | x
c1ccc(-c2csc(Nc3cccnc3)n2)nc1 | 95.8% | 24.2% | 35.3* | 44.0*
c1ccc(CCCN2CCN(c3ccccn3)CC2)cc1 | 25.8% | -23.6% | 7.5 | 3.2
c1ccc(-c2c[n+]3c(n2-c2ccccc2)CCC3)cc1 | 0.828µM* | u | -0.7 | 17.8
O=C(OCC#CCNc1nnc(-c2cccc3ccccc23)o1)c1cccs1 | u | 5.0% | x | x
CCN(C(=O)c1cc2c(=O)n3ccccc3nc2n1CCCOC)C1CCCCC1 | 11.7µM* | 14.7µM* | 3.3 | -6.2
CC(C)(C)c1ccc(OCCCn2ccnc2)cc1 | u | u | 8.4* | 15.4
Cn1ncc2c1ncn1nc(CCc3ccccc3)nc21 | 282.4% | u | 52.1* | 68.5*
COC(=O)C1=C(C)NC(C)=C(C(=O)NCCCN2CCC(c3ccccc3)(c3ccccc3)CC2)C1c1ccc([N+](=O)[O-])cc1 (stereo not drawn) | x | x | -7.6 | -13.5
CCN(CC)C(=O)C1CCCN(C(=O)c2oc3ccc(C)cc3c2C)C1 (stereo not drawn) | 17.9% | 28.5% | 14.1 | 12.3
Cc1cc(C)cc(C(=O)Nc2ccc(N3CCCC3)cc2)c1 | -16.6% | 12.9% | 49.8* | 72.0*
SMILES | Pf growth 48h | Pf growth 96h | Cycloheximide cs | Shiga toxin inh
Cc1nc2ccccn2c1C(=O)NC1CCCC1 | -6.8% | 7.0% | 2.3 | -6.6
Cc1nn(CC(=O)N2CCN(C)CC2)c(=O)c2ccccc12 | 30.9% | 7.38µM* | -3.7 | -28.8
CC(Oc1ccc(Cl)cc1Cl)c1ccnc(N)n1 (stereo not drawn) | 1.1% | 15.2% | 1.2 | -10.7
COc1cc(NC(=O)CN2C(=O)COc3ccc(S(=O)(=O)N4CCCCC4)cc32)cc(OC)c1 | u | 10.4µM* | 8.9 | -16.8
Cc1ccc2[nH]c(C(=O)N3CCCCC3)cc2c1 | 61.8% | 149.4% | 26.5* | x
C#CCN1C(C)=C(C(=O)OC)C(c2cccc([N+](=O)[O-])c2)C(C(=O)OCC)=C1C (stereo not drawn) | 13.1µM* | u | x | x
CCOC(=O)N1CCC(NC(=O)c2ccc3c(c2)sc2nc(-c4cccc(OC)c4)cn23)CC1 | 7.38µM* | 9.9% | 7.2 | 35.1
N#C/C(=C(/O)COC(=O)CSc1ccc(Cl)cc1)c1nc2ccccc2[nH]1 | 34.8% | 58.9% | -2.6 | -7.8
CC(=O)N1c2ccc(S(=O)(=O)N(C)CC(=O)NC(C)c3ccccc3)cc2CC1C (stereo not drawn) | -12.4% | 9.28µM* | -1.8 | 4.4
O=C(NCC(=O)N1CCN(C(=O)c2ccco2)CC1)c1ccc(Br)cc1 | 48.1% | -36.8% | -3.8 | -3.8
COc1ccc(/C=C/C(=O)c2ccc3c(c2)OCO3)cc1OC | 16.5% | -1.9% | x | x
O=C1CCN(Cc2ccccc2)CCN1[C@H](CO)c1ccccc1 | 1.4% | 0.8% | 1.4 | -0.8
O=C(N/C(=C\c1cccc([N+](=O)[O-])c1)C(=O)N1CCOCC1)c1ccc([N+](=O)[O-])cc1 | 2.0% | -4.0% | -7.0 | 3.5
N=C1/C(=C/c2ccc(OCc3ccccc3)cc2)C(=O)N=C2SC(CC(=O)N3CCOCC3)=NN12 | 25.2% | 50.0% | 15.4* | 32.1
COc1ccc(CNC(=O)C2CCCN(S(=O)(=O)c3c(C)noc3/C=C/N(C)C)C2)cc1 (stereo not drawn) | -17.6% | -21.4% | 1.5 | -3.0
CC(Sc1ccc(Cl)cc1)C(=O)NNC(=O)c1ccccc1O (stereo not drawn) | u | u | 5.9 | 23.4
CC(C)(C)OC(=O)NCCCC[C@H](NC(=O)c1nc[nH]c1C(=O)N1CCN(c2ccccc2)CC1)C(=O)OC(C)(C)C | 11.7µM* | 13.1µM* | -4.7 | 3.4
CC(C)=N/N=C(\N)SCc1ccccc1 | 0.0% | 51.2% | 18.6* | 59.6
COc1ccc(NC(=O)CSc2n[nH]c(=O)n2C2CC2)cc1OC | -12.8% | -20.4% | x | x
Cc1cc2ccccn2c1C(=O)c1cc([N+](=O)[O-])cc([N+](=O)[O-])c1 | u | u | 2.1 | -6.1
O=C(CSC1=NCCS1)c1ccc(Cl)cc1 | 10.4µM* | u | -1.1 | 16.8
C/C=C(/C)C(=O)O[C@@H]1c2c(ccc3ccc(=O)oc23)O[C@@H]1C(C)(C)OC(C)=O | -33.9% | 5.86µM* | -2.6 | -13.4
COc1ccc(-c2cc(=Nc3ccc(C(=O)O)cc3)c3cc(C)ccc3o2)cc1 | 272.0% | 0.0% | 62.9* | 160.6*
Cn1c(C(=O)N2CCOCC2)cc2c(=O)n3ccccc3nc21 | 13.2% | 28.4% | -6.2 | -17.1
COc1nc(N2CCOCC2)nc(C)c1[N+](=O)[O-] | -1.9% | 11.7µM* | -1.8 | -4.0
SMILES | Pf growth 48h | Pf growth 96h | Cycloheximide cs | Shiga toxin inh
Cn1c(CN2CCCCC2)nc2cc(NC(=O)c3ccccc3)ccc21 | u | x | 36.2* | 50.6*
O=C(c1ccc2c(c1)OCO2)C1CCCN(Cc2ccc(OC(F)F)cc2)C1 (stereo not drawn) | 24.7% | 10.4µM* | 0.1 | -6.4
COc1cc(C(C)=O)ccc1OCc1cc(C(=O)N2CCSCC2)no1 | 45.1% | u | 18.0 | 8.0
O=[N+]([O-])c1ccc(/C=N/N2CCCCC2)cc1 | 148.3% | 168.9% | 34.3* | 127.5*
c1ccc2c(c1)CCN2CCN1CCc2ccccc21 | u | 19.5% | 10.6 | 26.6
COc1ccccc1-n1c(-c2ccccc2Br)nc2ccccc2c1=O | u | u | -1.1 | -6.3
O=C(Nc1ccc(N2CCOCC2)c(Cl)c1)c1ccco1 | 2.2% | -118.7% | 33.7* | 46.2
Cc1ccnc(Nc2nc(-c3ccc(O)c(O)c3)cs2)c1 | u | u | 40.1* | 96.8*
